SENP8 block-1: SENP8 protease inhibitors, primary screen, biochemical, luminescence. Sentrin-specific protease 8 (Homo sapiens), Q96LD8. purified SENP8, Z-RLRGG-aminoluciferin cleavage. inhibition, % at 10 µM. hit rate 1.2% among 330,000. AID 2540, 2010; in the data active means inhibition above about 50%
SENP7 inh: SENP7 protease inhibitors, primary screen, biochemical, luminescence, uHTS | inhibition, % at 5 µM | AID 434973, 2010 | hit rate 1.5% among 330,000 | recombinant SENP7, Z-RLRGG-aminoluciferin luminescence, 40 min;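 active means inhibition above about 50% at the single test dose, limit read from the data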
Target sequence (Q9BQF6 706-1050 limits assumed): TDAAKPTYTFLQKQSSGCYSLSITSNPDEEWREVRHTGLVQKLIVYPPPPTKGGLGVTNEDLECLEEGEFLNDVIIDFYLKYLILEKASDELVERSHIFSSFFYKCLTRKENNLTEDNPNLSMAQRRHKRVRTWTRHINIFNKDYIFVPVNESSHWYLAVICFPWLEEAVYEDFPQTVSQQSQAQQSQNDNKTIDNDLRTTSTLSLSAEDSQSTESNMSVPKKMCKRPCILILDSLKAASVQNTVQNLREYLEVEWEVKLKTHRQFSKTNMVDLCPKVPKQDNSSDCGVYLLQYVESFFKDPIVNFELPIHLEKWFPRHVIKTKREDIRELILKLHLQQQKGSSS
HSP90 refold inh: HSP90 inhibitors, primary screen, cell lysate, luminescence; hit rate 0.91% among 290,000; inhibition, % at 5.6 µM; AID 1789, 2009; Rabbit reticulocyte lysate, luciferase refolding luminescence, 3 h;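 active means inhibition above the screen-wide mean plus 3 SD, computed separately per campaign, cut at about 16% in these data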;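 further: inhibitors lower the luminescence because luciferase stays unfolded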
SENP6 inh: SENP6 protease inhibitors, primary screen, biochemical, luminescence, uHTS; hit rate 1.8% among 330,000; inhibition, % at 10 µM; Recombinant SENP6 catalytic domain, aminoluciferin luminescence; AID 2599, 2010; Sentrin-specific protease 6 (Homo sapiens), Q9GZR1;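 active means inhibition above about 50% at the single tested dose, limit read from the data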
SENP8 block-2: human SENP8 protease inhibitors, primary screen, biochemical, fluorescence, Nedd8 protein substrate, uHTS. inhibition, % at 20 µM. Sentrin-specific protease 8 (Homo sapiens), Q96LD8. recombinant SENP8. hit rate 0.64% among 360,000; in the data active means inhibition mostly above about 40%, no sharp cut-off; inactive means mostly below about 27%
Each line names hits and unclear results; the compound was inactive in the other large screens. In the library only some 2.8% were active in any assay of this set; here they are far more common.

CC(=O)c1ccc(NC(=O)CNCC(c2ccccc2)N(C)C)cc1 (stereo unspecified)	none
O=C1c2cccc(NCCCNCCO)c2C(=O)c2cccc(NCCCNCCO)c21	SENP8 block-2 56.7 (no result: SENP8 block-1, SENP7 inh, HSP90 refold inh, SENP6 inh)
COc1ccc(S(=O)(=O)Nc2ccc3c(c2)OCO3)cc1	none
CC1=NN(c2ccc(C)cc2C)C(=O)C1C(c1ccccc1)C1C(=O)N(c2ccc(C)cc2C)N=C1C (stereo unspecified)	SENP8 block-2 91.5
Cc1cc(C)c(C(=O)COC(=O)[C@H](C)Nc2ccc(C(F)(F)F)cc2[N+](=O)[O-])c(C)c1	none
CCOc1nc(N2CCOCC2)nc(C)c1[N+](=O)[O-]	none
O=C(O)c1ccc(CSC2CCCCC2)cc1	SENP8 block-1 51, SENP6 inh 58
CC(=O)c1ccc(OC(=O)c2ccc(-n3nc(C)cc3C)cc2)cc1	none
Cn1ncc([N+](=O)[O-])c1C(=O)Nc1ccc2c(c1)OCCO2	none
COc1ccc(OC)c(-n2c(N)c(C(=O)NCC3CCCO3)c3nc4ccccc4nc32)c1 (stereo unspecified)	none (no result: SENP8 block-1, SENP7 inh, SENP6 inh)
O=C(O)c1cc2c(ccc3ccccc32)o1	none
COC1=CC(=O)C(OC)=C(OC)C1=O	SENP8 block-2 41 (no result: SENP8 block-1, SENP7 inh, HSP90 refold inh, SENP6 inh)
O=C(CCN1CCN(c2ccccc2)CC1)N/N=C/c1ccc(O)c(O)c1O	SENP8 block-2 62.4 (no result: SENP8 block-1, SENP7 inh, SENP6 inh)
CN(C(=O)CSc1nnc(Nc2ccccc2)s1)c1c(N)n(Cc2ccccc2)c(=O)[nH]c1=O	none
Cc1ccccc1-c1noc(C23CC4CC(CC(C4)C2)C3)n1	none
COc1cccc(NC(=O)N2CCCC2C(=O)NC2CCCC2)c1 (stereo unspecified)	none
Cc1c(N)cccc1N	none (no result: HSP90 refold inh)
Cc1nnsc1C(=O)NC(=O)Nc1ccc(F)c(Cl)c1	SENP8 block-1 78.2, SENP6 inh 81.9
O=C(Nc1ccc(Cl)c(Cl)c1)Nc1nccs1	SENP6 inh 64.7
Cc1ccc(/C=C2\SC(=S)N(CCCC(=O)Nc3cccc(C(=O)O)c3)C2=O)cc1	SENP8 block-1 87, SENP7 inh 61, SENP6 inh 91
C=C[C@]1(C)C=C2CCC3[C@](C)(CCC[C@@]3(C)C(=O)O)C2CC1 (stereo partly specified)	SENP8 block-2 59.9 (no result: HSP90 refold inh)
CCOc1ccc(/C=N/n2cnnc2)cc1	none
CN(C)c1ccc(/C=C/C(=O)c2ccc(O)cc2)cc1	none (no result: SENP8 block-1, SENP7 inh, HSP90 refold inh, SENP6 inh)
CC(C)C(=O)NN1c2ccccc2CCc2ccccc21	none
O=C(Nc1ccc(Br)cn1)c1ccc(Cl)s1	SENP7 inh 54, SENP6 inh 61
NC(=S)N=Nc1c(O)n(C2OC(=O)c3ccccc32)c2ccccc12 (stereo unspecified)	SENP8 block-2 49
Cc1cccc2c(N=Nc3ccc(S(=O)(=O)Nc4ccc(Cl)cc4)cc3[N+](=O)[O-])c(O)[nH]c12	SENP8 block-2 40
O=C1C(=O)c2ccccc2C([O-])=C1[n+]1ccccc1	SENP8 block-2 59
Cc1ccc2oc(-c3ccc(NC(=O)CC(C)C)cc3)nc2c1	none
CC1=NN(c2ccccc2)C(=O)C1	SENP8 block-2 49
O=C1C=C(O)c2[nH]c(=O)ccc2C1=O	SENP8 block-2 64 (no result: SENP8 block-1, SENP7 inh, HSP90 refold inh, SENP6 inh)
COc1cccc(-n2c(Cc3cc(=O)[nH]c(=O)[nH]3)nnc2SCC(=O)N2CCCCC2)c1	none
O=C(Oc1ccc(Br)cc1C(=S)N1CCCCC1)c1cc([N+](=O)[O-])cc([N+](=O)[O-])c1	SENP8 block-2 43.8
COc1cccc(-c2nc(-c3ccccn3)no2)c1OC	none
Oc1c(N=Nc2ccccn2)ccc2ccccc12	SENP8 block-1 96, SENP6 inh 94
COc1ccc(C)cc1NS(=O)(=O)c1ccc2c(c1)n(C)c(=O)n2C	none
NC(=S)NN=Cc1nccc2c(N)cccc12	SENP8 block-2 62.0 (no result: SENP8 block-1, SENP7 inh, HSP90 refold inh, SENP6 inh)
Cc1onc(-c2c(Cl)cccc2Cl)c1C(=O)N1CCCCC1	none
CC(C)Nc1nc(NNc2nc(Cl)nc(NC(C)(C)C)n2)nc(NC(C)C)n1	none
COC(=O)N/N=C/c1cccc(OC(=O)c2ccc3c(c2)OCO3)c1	none
C#Cc1ccc([C@@H]2C=C(C(=O)O)O[C@H](OCc3ccc(CO)cc3)C2)cc1	HSP90 refold inh 16.4
CCCCC[n+]1ccn(C2=C([O-])c3ccccc3C(=O)/C2=N\S(=O)(=O)c2ccc(Br)cc2)c1	SENP8 block-2 80
CC(=O)N1CC2(c3ccccc3)CN(C(C)=O)CC(c3ccccc3)(C1)C2=O	SENP6 inh 69.8
COC(=O)CC1OCC=C2CN3CCC45C6=CC(=O)C(=O)C([N+](=O)[O-])=C6NC4C1C2CC35 (stereo unspecified)	SENP8 block-2 109.6 (no result: SENP8 block-1, SENP7 inh, HSP90 refold inh, SENP6 inh)

Source: PubChem BioAssay
